High-throughput results as filed in PubChem BioAssay.
TbPYK inhibitor = inhibitors of Trypanosoma brucei pyruvate kinase. Potency, µM (highest dose often 76.8 µM), usual class: inhibitors. 0.12% of 410,000 active. Q57TT1. TbPYK enzyme, Kinase-Glo Plus ATP luminescence, 45 min; further: nearly all actives have a fitted effect of over 50% in size
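TbPYK + substrate in 50 mM TEA pH 7.2, 100 mM KCl, 10 mM MgCl2, 0.05% BSA, 0.01% Tween-20; cpd pinned; ADP 130 uM final; 45 min RT; Kinase-Glo Plus 10 min; luminescence endpoint.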
LmPK inh = inhibitors of Leishmania mexicana pyruvate kinase; Q27686; purified LmPK, Kinase-Glo ATP luminescence, 1 h; Potency, µM (series often up to 57.5 µM), actives largely listed as inhibitors; 0.37% of 290,000 active
Target sequence (Q27686 whole entry, looked up): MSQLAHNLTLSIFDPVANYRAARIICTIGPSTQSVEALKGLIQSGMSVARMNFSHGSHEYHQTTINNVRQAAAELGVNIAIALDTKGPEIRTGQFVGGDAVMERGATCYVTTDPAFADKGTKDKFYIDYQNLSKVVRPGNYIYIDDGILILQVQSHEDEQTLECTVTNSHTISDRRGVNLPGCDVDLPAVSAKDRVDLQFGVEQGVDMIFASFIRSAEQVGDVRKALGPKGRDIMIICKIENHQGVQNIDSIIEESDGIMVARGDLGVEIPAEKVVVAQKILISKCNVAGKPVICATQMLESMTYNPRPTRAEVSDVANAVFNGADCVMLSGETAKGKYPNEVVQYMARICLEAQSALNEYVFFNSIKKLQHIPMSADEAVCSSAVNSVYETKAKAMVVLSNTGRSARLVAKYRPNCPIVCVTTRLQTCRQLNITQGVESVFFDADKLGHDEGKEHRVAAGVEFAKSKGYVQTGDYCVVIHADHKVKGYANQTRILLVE
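Purified LmPK (0.1 nM) converted ADP (0.1 mM) to ATP with PEP (0.5 mM) in imidazole buffer pH 7.2 with KCl and MgCl2, 1 h at room temperature. ATP was read by Kinase-Glo luminescence; data normalized to uninhibited and no-enzyme controls.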
RE007 growth inh = less growth of the S. pombe RE007 Vpr strain. Potency, µM (highest dose often 92.2 µM), actives largely listed as inhibitors. AID 651644. 0.21% of 360,000 active. S. pombe RE007 Vpr strain, BacTiter-Glo ATP luminescence, 24 h; active means well fitted falling curve with a large enough effect; inconclusive means small, poorly fitted or top-dose-only effect; inactive means no such curve, though single readings can be large or run the other way; further: nearly all actives have a fitted effect of over 50% in size
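Fission yeast RE007 carrying one integrated HIV-1 vpr copy, seeded at OD 0.01 in PMG+AL medium with 23 nL pinned compound. Grown 24 h at 30 degrees; viability read by BacTiter-Glo luminescence after 5 min.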
Giardia FBPA inh = blocks Giardia fructose-bisphosphate aldolase activity. 0.71% of 290,000 active. purified Giardia FBPA. A8B2U2. Potency, µM (top dose mostly 59.6 µM), hits mostly inhibitors; further: nearly all actives have a fitted effect of over 55% in size
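Giardia FBPA (40 nM reagent) was preincubated 10 min at RT with compound (up to 57.5 uM final), then substrate plus GAPDH/TPI/NAD/arsenate coupling system with diaphorase/resazurin was added; resorufin fluorescence (525/598 nm) was read after 20 min.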
CHX counter = affects cycloheximide protein synthesis inhibition readout, counter-screen | cell reporter, cycloheximide protein synthesis inhibition counterscreen | max response, % | 12% of 300,000 active; in the data active means max response mostly above about 13%, no sharp cut-off; inactive means mostly below about 14%; further: read at 38.3 µM for the half of the compounds with a filed dose
Shiga inhibitor = inhibitors of Shiga toxin in Vero cells; Vero cells, Shiga toxin protein synthesis inhibition reporter; 9.2% of 290,000 active; inhibition, % at 38.7 µM; AID 2315; in the data active means inhibition mostly above about 28%, no sharp cut-off; inactive means mostly below about 43%
A number is an active result. Many of the other results were omitted from the sample, so hits are more common in it than they were. Unless noted, the call rests on the fitted dose curve; in most records, active means well fitted curve in the direction sought with a large enough effect; inconclusive means small, poorly fitted or top-dose-only effect, or another doubt; inactive means no such curve, though single readings can be large; an effect the other way counts as inactive or inconclusive.

CCOC(=O)Cc1csc(NC(=O)Nc2ccc(C)cc2)n1 was read as TbPYK inhibitor inactive, LmPK inh inactive, RE007 growth inh inactive, Giardia FBPA inh inactive, CHX counter 27 and Shiga inhibitor 50.
For O=[N+]([O-])c1cccc2ccc(/C=C/c3ccc(Cl)cc3)nc12 the results were TbPYK inhibitor inactive, LmPK inh inactive, RE007 growth inh inactive, Giardia FBPA inh inactive, CHX counter 45.3 and Shiga inhibitor 136.9.
`CCCCc1cc(=O)oc2cc(OCC(=O)Nc3ccccn3)ccc12` gave TbPYK inhibitor inactive, LmPK inh inactive, RE007 growth inh inactive, CHX counter 40 and Shiga inhibitor 98.
For COc1ccc(-c2nn(-c3ccccc3)cc2/C=N/O)cc1 the results were TbPYK inhibitor inactive, LmPK inh inactive, RE007 growth inh inactive, Giardia FBPA inh inactive, CHX counter inactive and Shiga inhibitor inactive.
COc1cc2c(=O)n(CCCC(=O)NCC3CCCO3)c(=O)n(CC(=O)c3ccc(F)cc3)c2cc1OC (stereo unspecified) was read as TbPYK inhibitor inactive, LmPK inh inactive, RE007 growth inh inactive, Giardia FBPA inh inactive, CHX counter inactive and Shiga inhibitor inactive.
`CC(C)COC(=O)N1C(COCc2ccccc2)CCC=CS1(=O)=O` (stereo unspecified) gave Giardia FBPA inh inactive, CHX counter inactive and Shiga inhibitor inactive.
`COc1cc(/C=C/c2nc(C#N)c(N3CCN(C)CC3)o2)cc(OC)c1OC` gave TbPYK inhibitor inactive.
Screening Cc1csc(NC(=O)CCCc2cccs2)n1 returned TbPYK inhibitor inactive, LmPK inh inactive, RE007 growth inh inactive, Giardia FBPA inh inactive, CHX counter 46.4 and Shiga inhibitor 48.1.
`CC(Sc1nnc2ccc3ccccc3n12)C(=O)Nc1ccc(Cl)cc1` (stereo unspecified) gave TbPYK inhibitor inactive.
CCC(=O)Nc1cccc(NC(=S)NC(=O)c2ccc(Cl)cc2)c1 was read as TbPYK inhibitor inactive, LmPK inh inactive, RE007 growth inh inactive, Giardia FBPA inh inconclusive, CHX counter 22 and Shiga inhibitor inactive.
`C#CCn1c(=NC(=O)c2cc(Cl)sc2Cl)sc2cc(S(N)(=O)=O)ccc21` gave TbPYK inhibitor inactive, LmPK inh inactive, RE007 growth inh inactive, Giardia FBPA inh inactive, CHX counter inactive and Shiga inhibitor inactive.
Screening CC(C)c1ccc(C(O)c2cnc(C(C)C)n2C)cc1 (stereo unspecified) returned TbPYK inhibitor inactive, LmPK inh inactive, RE007 growth inh inactive, Giardia FBPA inh inactive, CHX counter 36.2 and Shiga inhibitor 47.2.
For CCOc1ccc(C(=O)c2ccc(O)c(O)c2O)cc1 the results were Giardia FBPA inh 15.8µM.
Screening COc1ccccc1NC(=O)c1cnc(SCC(=O)N2CCCc3ccccc32)n(C)c1=O returned TbPYK inhibitor inactive.
For CCC(=O)Nc1cccc(NC(=S)NC(=O)c2ccccc2C)c1 the results were TbPYK inhibitor inactive, LmPK inh inactive, RE007 growth inh inactive, Giardia FBPA inh inactive, CHX counter 48 and Shiga inhibitor 72.
For CC(=O)Oc1cccc(NC(=O)c2cccc(C(=O)Nc3cccc(OC(C)=O)c3)c2)c1 the results were TbPYK inhibitor inactive, LmPK inh inactive, RE007 growth inh inactive, Giardia FBPA inh inactive and CHX counter inactive.
`N#Cc1ccccc1COC(=O)c1ccc2c(c1)OCCO2` gave TbPYK inhibitor inactive and RE007 growth inh inactive.
O=c1ccnc(S/C=C/c2ccccc2)[nH]1 was read as TbPYK inhibitor inactive, LmPK inh inactive, RE007 growth inh inactive, Giardia FBPA inh inactive, CHX counter 35 and Shiga inhibitor inactive.
Cc1ccc(C(=O)NC(=S)NCC(=O)c2ccccc2)cc1 was read as TbPYK inhibitor inactive, LmPK inh inactive, RE007 growth inh inactive, Giardia FBPA inh inactive, CHX counter 17.1 and Shiga inhibitor inactive.
Screening COc1ccc(CCN2CN(S(=O)(=O)c3ccc(OC)cc3)c3nc4ccccc4nc32)cc1 returned TbPYK inhibitor inactive, LmPK inh inactive, RE007 growth inh inactive, Giardia FBPA inh inactive, CHX counter 27 and Shiga inhibitor 39.
NS(=O)(=O)c1cccc(NC(=O)Cn2cc(C(F)(F)F)cc(Cl)c2=O)c1 was read as TbPYK inhibitor inactive, LmPK inh inactive, RE007 growth inh inactive, Giardia FBPA inh inactive, CHX counter inactive and Shiga inhibitor inactive.
